High-throughput results: PubChem, several laboratories
KKLEB tox = cytotoxicity in KKLEB CF airway cells, primary screen, cytotoxicity control for CF NF-kB inhibitor project, cell-based, uHTS, fluorescence assay plates | actives 0.36% (n = 360,000) | activity change (cytotoxicity), % at 5 µM | KKLEB CF airway cells viability, ATPlite luminescence, overnight; stronger effect = lower value; cells stimulated with P. aeruginosa culture filtrate | AID 602141, 2011;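 active means corrected activity change at or below -50% at 5 µM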
Peg3 prom inh-1 = Peg3 promoter-driven luciferase inhibitors, primary screen, cell-based, HeLa, luciferase luminescence. HeLa PEG-Prom luciferase reporter, overnight. inhibition, % at 20 µM. actives 1.7% (n = 360,000). AID 588405, 2011;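 active means inhibition of at least 50% at 20 µM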
Shn3 inh set2 = reduction of Shn3 3'UTR firefly luciferase signal, primary screen, Schnurri-3 inhibitor project, cell-based, Clone20 osteoblasts, set 2. inhibition, % at 12.5 µM. actives 0.52% (n = 360,000). Clone20 osteoblast Shn3 3'UTR firefly luciferase, 24 h;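 active means mean inhibition of at least 75% with every replicate also reaching 75%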
HIF-2a block = HIF-2a reporter inhibitors, primary screen, luminescence, 786-0 RCC cells; actives 0.72% (n = 360,000); AID 624352, 2012; inhibition, % at 18.8 µM; 786-0 RCC cells HIF-2a reporter, luciferase luminescence, overnight;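 active means inhibition of the luminescence signal of 40% or more relative to plate controls, in a single-dose primary screen at 18.75 µM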
CF NFkB block = inhibitors of PAF-induced NF-kB signaling, primary screen, cell-based, GFP fluorescence, uHTS; inhibition, % at 5 µM; KKLEB NF-kB-GFP reporter, GFP fluorescence overnight; actives 0.86% (n = 360,000);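 active means at least 50% inhibition at 5 µM, scaled per plate between neutral and stimulator controls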;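 further: PAF is a Pseudomonas aeruginosa culture filtrate used as stimulus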
Peg3 prom inh-2 = Peg3 promoter reporter inhibitors, retest, confirmation, cell-based, HeLa, luciferase reporter, single concentration; shares compounds with Peg3 prom inh-1; HeLa PEG-Prom luciferase reporter, luminescence, overnight; inhibition, % at 20 µM; actives 84% (n = 1,300); AID 602417, 2012;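 active means at 20 µM dose, 40% or more inhibition averaged across four replicates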
CF NFkB conf = inhibitors of PAF-induced NF-kB signaling, retest, confirmation, cell-based, GFP fluorescence, single concentration | actives 64% (n = 1,300) | inhibition, % at 5 µM | shares compounds with CF NFkB block | KKLEB CF airway cells, overnight; in the data active means inhibition above about 40%;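 further: stimulus PAF is a Pseudomonas aeruginosa filtrate and not platelet activating factor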
Mdm2-MdmX confirm = retested Mdm2-MdmX interaction blockers, confirmation, cell-based, luminescence, single concentration, set 2 | SaOS-2 split-luciferase Mdm2/MdmX complementation | shares compounds with HIF-2a block | actives 99% (n = 740) | inhibition, % at 8 µM;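 active means mean inhibition of the luminescence signal across two replicates at or above 26 percent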
Target sequence (O15151 whole entry, looked up): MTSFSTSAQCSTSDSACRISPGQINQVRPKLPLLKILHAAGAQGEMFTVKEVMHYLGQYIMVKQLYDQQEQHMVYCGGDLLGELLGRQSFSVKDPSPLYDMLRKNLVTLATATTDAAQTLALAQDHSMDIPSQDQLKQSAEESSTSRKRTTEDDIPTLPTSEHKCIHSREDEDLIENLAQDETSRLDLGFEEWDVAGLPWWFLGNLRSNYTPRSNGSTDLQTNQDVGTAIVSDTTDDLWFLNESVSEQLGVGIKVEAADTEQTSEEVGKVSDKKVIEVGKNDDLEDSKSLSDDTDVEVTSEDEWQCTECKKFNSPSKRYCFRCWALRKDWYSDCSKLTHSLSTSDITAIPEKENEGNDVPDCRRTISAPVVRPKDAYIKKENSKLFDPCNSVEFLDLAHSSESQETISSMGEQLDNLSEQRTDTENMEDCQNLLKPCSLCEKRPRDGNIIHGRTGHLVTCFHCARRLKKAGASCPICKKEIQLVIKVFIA
Target sequence (Q00987 whole entry, looked up): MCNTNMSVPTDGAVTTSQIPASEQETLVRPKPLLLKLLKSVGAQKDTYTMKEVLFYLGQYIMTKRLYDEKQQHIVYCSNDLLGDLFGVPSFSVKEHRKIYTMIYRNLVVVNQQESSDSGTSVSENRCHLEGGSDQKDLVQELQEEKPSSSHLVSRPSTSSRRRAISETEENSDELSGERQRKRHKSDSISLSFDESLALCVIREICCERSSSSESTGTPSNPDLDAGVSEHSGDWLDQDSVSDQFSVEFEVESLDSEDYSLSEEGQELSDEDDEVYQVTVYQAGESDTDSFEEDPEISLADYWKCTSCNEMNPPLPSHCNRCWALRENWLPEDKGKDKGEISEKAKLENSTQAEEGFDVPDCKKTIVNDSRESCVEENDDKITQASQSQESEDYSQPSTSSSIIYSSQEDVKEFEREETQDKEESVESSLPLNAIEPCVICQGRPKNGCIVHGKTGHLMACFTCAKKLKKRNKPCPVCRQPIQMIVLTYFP
HIF-2a conf = HIF-2a reporter inhibitor retest, confirmation, luminescence, 786-0 RCC cells; actives 56% (n = 1,800); inhibition, % at 18.8 µM; shares compounds with HIF-2a block; HIF-2a luciferase reporter luminescence, overnight;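 active means mean inhibition across four replicates of at least 40 percent at the single tested concentration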
HIF-1a cs = HIF-1a luciferase reporter signal reduction – MiaPaCa-2 cells, single concentration, counter-screen for HIF-2a inhibitor project, confirmation | shares compounds with HIF-2a block | MiaPaCa-2 HIF-1a luciferase reporter, desferoxamine, overnight | inhibition, % at 18.8 µM | actives 72% (n = 1,800);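 active means mean inhibition of the reporter signal across four replicates at the single tested dose of 50% or more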
Of the large screens only hits and unclear results are named; the others gave an inactive call (follow-up assays come after a bar, where shown). Rows were chosen to be rich in hits. Some 2.6% of all compounds tested hit in one or more screens of this group.

COc1cccc2nc3c(C(=O)NCCN(C)C)cccc3cc12	Peg3 prom inh-1 99, HIF-2a block 43 | Peg3 prom inh-2 97 | HIF-2a conf inactive | HIF-1a cs 105
COc1ccccc1N(C(=O)CCl)c1cn(C(C)=O)c2ccccc12	KKLEB tox -102.4, Peg3 prom inh-1 66.7, HIF-2a block 47.7, CF NFkB block 88.7 | Peg3 prom inh-2 71.8 | Mdm2-MdmX confirm 103.2 | HIF-2a conf 44.2 | HIF-1a cs inactive
COc1ccc(C(CCN(Cc2ccc(OC)c(OC)c2)C(C)=O)c2ccccc2)cc1 (stereo unspecified)	none
C/C(=N\Nc1ccc2nncn2n1)c1ccccn1	Peg3 prom inh-1 60, Shn3 inh set2 90 | Peg3 prom inh-2 60 | Mdm2-MdmX confirm 83
CC(=O)CSc1ccc(-c2nc3cc(C)c(C)cc3[nH]2)cn1	Peg3 prom inh-1 84, HIF-2a block 67 | Peg3 prom inh-2 71 | HIF-2a conf 85 | HIF-1a cs 100
Cc1cc(N2CCN(C)CC2)ccc1NC(=O)c1c2c(nc3ccccc13)CCN(Cc1ccccc1)C2	KKLEB tox -76, Peg3 prom inh-1 109 | Peg3 prom inh-2 87 | Mdm2-MdmX confirm 102
Cc1c(OCC(=O)N2CCC(C(N)=O)CC2)ccc2c1oc(=O)c1ccccc12	none
C/C(NC1CCCCC1)=C(/C#N)C(=O)NCCN1CCOCC1	none
COc1ccc(-c2oc3ccc(-c4cc(OC)c(OC)c(OC)c4)cc3c2C#Cc2ccccn2)cc1	Peg3 prom inh-1 54, CF NFkB block 72 | Peg3 prom inh-2 51 | CF NFkB conf inactive
CN1CCc2c(n(CC(O)CNCc3ccccc3)c3ccccc23)C1=O (stereo unspecified)	none
O=C(Nc1ccc(-c2nc3ncccc3o2)cc1)c1ccc([N+](=O)[O-])o1	Peg3 prom inh-1 100, Shn3 inh set2 97, CF NFkB block 86 | Peg3 prom inh-2 inactive | CF NFkB conf inactive
COc1ccc(/C=C/C(=O)OCC(=O)Nc2ccc(C)cc2)cc1S(=O)(=O)N1CCOCC1	none
O=[N+]([O-])c1cc(Cl)cc(/C=N\Nc2ccccn2)c1O	KKLEB tox -93, Peg3 prom inh-1 55, Shn3 inh set2 89, CF NFkB block 85 | Peg3 prom inh-2 55 | Mdm2-MdmX confirm 88
COC(=O)C1=C(C)NC(C)=C(C(=O)OC)C1c1ccc(-c2cccc([N+](=O)[O-])c2)o1	none
CC(=O)Nc1ccc(/C=C/C(=O)c2ccc3c(c2)OCCO3)cc1	none
CCC(=O)NC(c1ccco1)c1cc(Br)c2cccnc2c1O (stereo unspecified)	none
COc1ccc(C(=O)Nc2ccc(C)cn2)c(OC)c1	KKLEB tox -63, Peg3 prom inh-1 74, HIF-2a block 62 | Peg3 prom inh-2 52 | HIF-2a conf 76 | HIF-1a cs 85
Cc1sc(NC(=O)c2ccco2)c(C(c2cccnc2)N2CCC(C)CC2)c1C (stereo unspecified)	none
CCOC(=O)c1[nH]c(C)c(C(=O)Nc2cc(OC)ccc2OC)c1C	none
CCOP(=O)(OCC)C(NC(=O)Nc1ccc(C)cc1)C(N)=O (stereo unspecified)	none
Cn1c(=O)c([N+](=O)[O-])c(NCC2CCCO2)c2ccccc21 (stereo unspecified)	none
CC[C@]12c3[nH]c4cc(-c5ccco5)ccc4c3CCN1C(=O)[C@@H](CC(=O)NC(C)(C)C)C[C@@H]2C(=O)N1CCN(C(=O)c2ccco2)CC1	none
CCCCCCCNC(=O)C1(CC2CC(c3cccc(Br)c3)=NO2)CCNCC1 (stereo unspecified)	Peg3 prom inh-1 99, Shn3 inh set2 91 | Peg3 prom inh-2 99 | Mdm2-MdmX confirm 103
CCc1nccn1C(=O)c1cnn2c(C(F)F)cc(-c3ccc(C)cc3)nc12	Peg3 prom inh-1 61, CF NFkB block 68 | Peg3 prom inh-2 93 | CF NFkB conf 91
O=C(CN1C(=O)c2ccccc2S1(=O)=O)c1ccc2c(c1)OCCCO2	Peg3 prom inh-1 99, Shn3 inh set2 94, HIF-2a block 93 | Peg3 prom inh-2 95 | Mdm2-MdmX confirm 96 | HIF-2a conf 99 | HIF-1a cs 104
c1ccc2sc(SCSc3nc4ccccc4s3)nc2c1	none (no result: Shn3 inh set2)
Cc1cc(C)c2ccc(N)nc2c1O	Peg3 prom inh-1 70 | Peg3 prom inh-2 58 | Mdm2-MdmX confirm 89
Cc1nn(-c2ccccc2Cl)c(Cl)c1/C=N/Nc1nc2ccccc2s1	Peg3 prom inh-1 72, HIF-2a block 74 | Peg3 prom inh-2 75 | Mdm2-MdmX confirm 98 | HIF-2a conf 84 | HIF-1a cs 92
CCOC(=O)c1ccc2nc(Nc3nc4ccc(F)cc4s3)sc2c1	Peg3 prom inh-1 95.9, HIF-2a block 90.7 | Peg3 prom inh-2 93.1 | HIF-2a conf 93.4 | HIF-1a cs 72.5
O=C1C(Cl)=C(Nc2ccc(O)cc2)C(=O)c2ccccc21	KKLEB tox -82, Peg3 prom inh-1 107, Shn3 inh set2 92, HIF-2a block 94, CF NFkB block 108 | Peg3 prom inh-2 96 | Mdm2-MdmX confirm 103
CN(C)CCNC(=O)c1ccccc1-c1cc2ccccc2c(=O)o1	none
O=C(Nc1ccc(S(=O)(=O)NC2=NCCCCC2)cc1)c1ccc([N+](=O)[O-])s1	Peg3 prom inh-1 69, HIF-2a block 60 | Peg3 prom inh-2 77 | HIF-2a conf inactive | HIF-1a cs 106
Cc1ccc2ccccc2c1C(O)c1ncc(-c2ccccc2)[nH]1 (stereo unspecified)	none
Cc1cc(C)n(C(=O)Cn2nc([N+](=O)[O-])c(Br)c2C)n1	none
